# The full ranking holds about 68,000 sequences; the median of “fluorescence intensity (a.u.)” is about 9,100, and the highest 2% start at about 16,000. Shown is part of a subset that was picked to be rich in the highest values.
# Molecular target: OsWRKY34 (Oryza sativa, UniProt Q0JBA9 1-250)
# Assay: protein-binding microarray (RPBM); PBS, 2% BSA, 51.3 ng/ul salmon testes DNA, 50 uM zinc acetate, 200 nM TF, 25 C, 1 h; high values mean tight binding
# Conditions: protein: recombinant; tags: N-terminal polyhistidine and DsRed monomer fusion (pET32a); label: CyDye5-dUTP incorporated in the synthesized complementary strand; 3' TTTTT single-stranded linker to array surface; dsDNA, one strand shown
# In short: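 Transcription factors were made in E. coli BL21-CodonPlus as N-terminal fusions to a polyhistidine tag and DsRed, then purified on Ni–NTA. After primer extension with Cy5-dUTP and blocking with 2% BSA, a custom Agilent array was exposed for 1 h at 25 °C to 200 nM protein in PBS, 2% BSA, salmon testes DNA and 50 µM zinc acetate. Washed arrays were scanned on an Axon 4000B, and the binding signal is per-feature fluorescence intensity in arbitrary units.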
# Sequence of OsWRKY34 (Q0JBA9 entry or part of it): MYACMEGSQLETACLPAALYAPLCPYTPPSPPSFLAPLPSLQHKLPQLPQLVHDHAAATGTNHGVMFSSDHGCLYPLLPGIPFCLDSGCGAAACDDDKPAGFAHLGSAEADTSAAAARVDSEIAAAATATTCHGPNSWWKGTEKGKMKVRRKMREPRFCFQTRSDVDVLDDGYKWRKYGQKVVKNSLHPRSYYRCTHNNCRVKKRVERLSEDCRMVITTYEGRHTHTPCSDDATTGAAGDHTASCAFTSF
row,Sequence,binding signal
1,GGGTCTAACTCTAAGAGTATTGGGTACCCCTTATCGTTAACGGAGTCACCTAGTGCAG,8360 fluorescence intensity (a.u.)
2,ATTCGTTTCGTATTTATGCCCGATATTATCCGTGCTTCTACGGAGTCACCTAGTGCAG,9200 fluorescence intensity (a.u.)
3,TATATATATATATATATATATATATATATATATAAGCGTCCGGAGTCACCTAGTGCAG,11300 fluorescence intensity (a.u.)
4,GATCACATGGGCCACACTTTTTTTTAATTATTTTTTGTGTCGGAGTCACCTAGTGCAG,8040 fluorescence intensity (a.u.)
5,CATCCGATTCCTATGTATTTCTTGCGGTCTAATCAAACGACGGAGTCACCTAGTGCAG,10200 fluorescence intensity (a.u.)
6,TTGGTTGCATGTTTTTTCACGTAAAATCTTAATTTTTGCACGGAGTCACCTAGTGCAG,8150 fluorescence intensity (a.u.)
7,GGATTTTCTTCCGATCTCGCTTCCACCTCGCCGCCTCGCCCGGAGTCACCTAGTGCAG,9120 fluorescence intensity (a.u.)
8,TTGTCCTCAGCCGGCAGTGTAGGTTCCGGGAGGGCGGGGTCGGAGTCACCTAGTGCAG,19300 fluorescence intensity (a.u.)
9,TTATAACATCTCTAGCTTCCTTTTCTAACCGTTTAACTTTCGGAGTCACCTAGTGCAG,8410 fluorescence intensity (a.u.)
10,GGAGGTCGGTGGCCTCGGCGGTGGAGGTCGGGGTCGGGGACGGAGTCACCTAGTGCAG,16500 fluorescence intensity (a.u.)
11,AATCTCCATCTTCTTGCTCGTACAACGTAAATACTCGTCTCGGAGTCACCTAGTGCAG,8830 fluorescence intensity (a.u.)
12,TATATATACACACACACACAAACACACACACACACACACACGGAGTCACCTAGTGCAG,8720 fluorescence intensity (a.u.)
13,GTGGTGGTGGTGGTGGTGGTGGCGGCGGCGGCCGGCCATGCGGAGTCACCTAGTGCAG,20000 fluorescence intensity (a.u.)
14,CCTTTTTGTTGGTCTCTGTTCTTGGGTTGGGTTTTCAGTCCGGAGTCACCTAGTGCAG,20800 fluorescence intensity (a.u.)
15,TTTTGCCATCTGGTAATCCCTCTACCACCAACAGCTACAACGGAGTCACCTAGTGCAG,9220 fluorescence intensity (a.u.)
16,TATTCACGGCTGCACTTATTTTGGGACGGAGGTAGTATTTCGGAGTCACCTAGTGCAG,8070 fluorescence intensity (a.u.)
17,GTTGACTTTTTTTCACATGTTTGACCATTCATCTTATTCACGGAGTCACCTAGTGCAG,13400 fluorescence intensity (a.u.)
18,ATTTTTACCCTTCTCCTGTGTTTTTGTTGCTGTGATTCAACGGAGTCACCTAGTGCAG,8570 fluorescence intensity (a.u.)
19,GCCAAGCCTTTTTCTTCTACTCTTTTTGGCATGGAACTCACGGAGTCACCTAGTGCAG,8350 fluorescence intensity (a.u.)
20,CTCTGACTCTCTGTTCCAATTCCCACACGTTTCTCTCGCGCGGAGTCACCTAGTGCAG,14800 fluorescence intensity (a.u.)
21,TCCGTTTCGGAATGTTTGACGCCGTTGACTTTTTATTACACGGAGTCACCTAGTGCAG,25400 fluorescence intensity (a.u.)
22,GCATGGAGGCGTTTCATCAAACACCTTGCGCCTGCGGGAGCGGAGTCACCTAGTGCAG,8030 fluorescence intensity (a.u.)
23,TATAACACCAATGACTCTATCTTCATCCGCATGCGTGCCGCGGAGTCACCTAGTGCAG,9390 fluorescence intensity (a.u.)
24,CTCTTCATTTTTTTAATAGATAGCGTCGTTGACTTTTGAACGGAGTCACCTAGTGCAG,14800 fluorescence intensity (a.u.)

row,Sequence,binding signal
1,GCGCGCGGGTGAGGAGGAGGAGGGGATGGGGAGGGGCCCGCGGAGTCACCTAGTGCAG,17700 fluorescence intensity (a.u.)
2,GTCTGTGAATGTTTTATTTGCCTTGTCTGAACTATCTTTACGGAGTCACCTAGTGCAG,11400 fluorescence intensity (a.u.)
3,ACGCCGTTGACTTTTTTAAACATGTTTAACCGTTCATCTTCGGAGTCACCTAGTGCAG,47400 fluorescence intensity (a.u.)
4,TGTTCGGTGGGCGAGGAGAGGAGTGGGTGGGAGTGGACTGCGGAGTCACCTAGTGCAG,8780 fluorescence intensity (a.u.)
5,GGTGCGTGTTCGGGATGGGGTTCGGGTTCAATTTCAGGTTCGGAGTCACCTAGTGCAG,16700 fluorescence intensity (a.u.)
6,TCGCTGTGAGTGGAGGAGGAGGAGGAAGGGGAGGAGGATGCGGAGTCACCTAGTGCAG,8630 fluorescence intensity (a.u.)
7,TGGCGGCGTGGAGCCGCGAGGGCGGTGGCGGCGGGGAGTTCGGAGTCACCTAGTGCAG,10400 fluorescence intensity (a.u.)
8,GCGGGGTTGATTTCTGACTGAGATTTTGTTTTTCTTTTCTCGGAGTCACCTAGTGCAG,14000 fluorescence intensity (a.u.)
9,ACTCCACTTAGGCTGCATTCGTTCTAGATACATTGAGTTACGGAGTCACCTAGTGCAG,9970 fluorescence intensity (a.u.)
10,TTAAACGGTCATTCTTGTGTTTTTCCTGTATTTTCTAATCCGGAGTCACCTAGTGCAG,9220 fluorescence intensity (a.u.)
11,TTCACTATTGGGTGTTTTTGTCTCGATTCACCTTCATCGTCGGAGTCACCTAGTGCAG,8840 fluorescence intensity (a.u.)
12,GGATGGGCATGGAGGAGGTGCAGTGAGTGGAGCTGGAGGACGGAGTCACCTAGTGCAG,8730 fluorescence intensity (a.u.)
13,CGGCGCGTACGCAGTCCACTACCACCACTTCCGCCGGCGCCGGAGTCACCTAGTGCAG,8450 fluorescence intensity (a.u.)
14,TACTGCCTCTCTCTGACCCCATTGACCAACTCCGTTGACCCGGAGTCACCTAGTGCAG,15800 fluorescence intensity (a.u.)
15,TGGATTTAGGATGTTACTTTGATTTGGGGATTTGGGGTTTCGGAGTCACCTAGTGCAG,17200 fluorescence intensity (a.u.)
16,TGACATGGTTGTTAGGGTTTGCGAGCAAATTTTCGTGGGGCGGAGTCACCTAGTGCAG,10100 fluorescence intensity (a.u.)
17,TAGATGAAATGGGTTGGGTTGATTTGGGTTGAAATATGATCGGAGTCACCTAGTGCAG,21800 fluorescence intensity (a.u.)
18,CACCCAAACCAAATCAAATCCGTCCATCCATTCGCCTCTACGGAGTCACCTAGTGCAG,8960 fluorescence intensity (a.u.)
19,GATAGTTGAGGGGTCGAGATTTTTGGTATTGCGGATTGGGCGGAGTCACCTAGTGCAG,10400 fluorescence intensity (a.u.)
20,CGCGGGAATCGGCCGGCGACGTGGGGAGGTGGGGAGGAGACGGAGTCACCTAGTGCAG,8900 fluorescence intensity (a.u.)
21,CTCCTGCTTCTCTGTTCTTTCCATTCTCCTCCTTTTTTTCCGGAGTCACCTAGTGCAG,14600 fluorescence intensity (a.u.)
22,TCACCGGGCGGTCACCGGAGGCGGAGGCGGAGGGAGGGGCCGGAGTCACCTAGTGCAG,10200 fluorescence intensity (a.u.)
23,ACGCCGTTAACTTTTTATCCAATGTTTGACCATTCGTCTTCGGAGTCACCTAGTGCAG,13000 fluorescence intensity (a.u.)
24,TTACACATTTCTTTTTCATCACTGCTGATATGTTATCCTTCGGAGTCACCTAGTGCAG,9940 fluorescence intensity (a.u.)

# From publication PMC7819943, “Rice protein-binding microarrays: a tool to detect cis-acting elements near promoter regions in rice”
